Assay results published in PubChem BioAssay (EPA / NIEHS).
“And” between values parts separate entries of the source, which are not always exact repeats. Equal values may be shown once. Records with an inconclusive call do not appear. The source made the active and inactive calls. How the source made its calls, unless noted: active means hit-call score of the fitted dose curve at least 0.9, where 1 is the maximum; inactive means score below 0.9.

Experiments:
TIMP1, TIMP1 (gene 7076) = assay: LTEA_HepaRG_TIMP1: Life Technologies and Expression Analysis (LTEA) Assay for TIMP1 using HepaRG (AID 2283534); details: mRNA level, 48 h; actives raise or lower the signal
Summary of the method: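 HepaRG, 48 h exposure, 8-pt half-log series from 100 uM in 0.5% DMSO, duplicates; TIMP1 transcript by Fluidigm qRT-PCR, housekeeping-normalized; bidirectional curve fit vs DMSO baseline.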

[1] = read-out: Tumor necrosis factor receptor 1 (TNFRSF1A), TNFRSF1A (gene 7132); assay: LTEA_HepaRG_TNFRSF1A: Life Technologies and Expression Analysis (LTEA) Assay for Tumor necrosis factor receptor 1 (TNFRSF1A) using HepaRG (AID 2283535); details: mRNA level, 48 h; actives raise or lower the signal
Summary of the method: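 HepaRG, 48 h plating then 48 h chemical exposure, serum-free induction media; 8-pt CRC from 100 uM, half-log, 0.5% DMSO vehicle, duplicates. Readout: TaqMan qRT-PCR (Fluidigm), housekeeping-gene normalized; bidirectional fit vs DMSO.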

[2] = read-out: Cellular tumor antigen p53 (Homo sapiens) (UniProt P04637); assay: LTEA_HepaRG_TP53: Life Technologies and Expression Analysis (LTEA) Assay for Tumor Protein P53 (TP53) using HepaRG (AID 2283537); details: mRNA level, 48 h; actives raise or lower the signal
Summary of the method: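 TP53 transcript measured by qRT-PCR, normalized to three housekeeping genes, after 48 h treatment of human HepaRG cultures with chemicals from 100 uM downward in half-log steps (0.5% DMSO vehicle, serum-free induction medium). Up- or down-regulation fitted against DMSO.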

[3] = read-out: UDP glucuronosyltransferase (UGT1A1), UGT1A1 (gene 54658); assay: LTEA_HepaRG_UGT1A1: Life Technologies and Expression Analysis (LTEA) Assay for UDP glucuronosyltransferase (UGT1A1) using HepaRG (AID 2283538); details: mRNA level, 48 h; actives raise or lower the signal
Summary of the method: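 Human liver HepaRG cultures receive test chemical for 48 h, up to 100 uM in 0.5% DMSO, with phenobarbital induction controls. UGT1A1 mRNA is measured by qRT-PCR and normalized to ACTB, GAPDH and POLR2A.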

[4] = read-out: UDP glucuronosyltransferase (UGT1A6), UGT1A6 (gene 54578); assay: LTEA_HepaRG_UGT1A6: Life Technologies and Expression Analysis (LTEA) Assay for UDP glucuronosyltransferase (UGT1A6) using HepaRG (AID 2283539); details: mRNA level, 48 h; actives raise or lower the signal
Summary of the method: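 qRT-PCR readout of UGT1A6 mRNA (normalized to ACTB/GAPDH/POLR2A) in differentiated HepaRG cells after 48 h chemical exposure; 8 concentrations, top 100 uM, half-log steps, 0.5% DMSO. Bidirectional curve fit relative to DMSO baseline.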

[5] = read-out: X-box binding protein 1 (XBP1), XBP1 (gene 7494); assay: LTEA_HepaRG_XBP1: Life Technologies and Expression Analysis (LTEA) Assay for X-box binding protein 1 (XBP1) using HepaRG (AID 2283540); details: mRNA level, 48 h; actives raise or lower the signal
Summary of the method: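 HepaRG, 48 h exposure, 8-pt half-log CRC top 100 uM, 0.5% DMSO vehicle, duplicates. Readout: TaqMan qRT-PCR of XBP1 mRNA, housekeeping-normalised (ACTB/GAPDH/POLR2A); bidirectional fit vs DMSO baseline.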

[6] = LTEA_HepaRG_LDH_cytotoxicity: Cytotoxicity Assessment in the Life Technologies and Expression Analysis (LTEA) Assay (AID 2283563; active means hit-call score of the fitted dose curve at least 0.9, where 1 is the maximum;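 on AC50: LDH activity released into spent culture medium as a marker of cell death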)
Summary of the method: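 HepaRG (human liver line), 48 h exposure, 8-pt half-log series from 100 uM, 0.5% DMSO vehicle, duplicates. Read-out: LDH in spent medium. Positive-direction fit vs DMSO baseline.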

[7] = TOX21_p53_BLA_p2_viability: Viability Assessment in the Tox21 HCT-116 p53 Agonism Beta-lactamase Assay, Phase 2 (AID 2283591; active means hit-call score of the fitted dose curve at least 0.9, where 1 is the maximum;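 further: compound exposure lasted 16 h at 37 °C; actives lower the ATP signal meaning cytotoxicity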)
Summary of the method: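 HCT-116 p53-bla cells (4000/well) rested 5 h at 37C, then received compounds in DMSO (217-fold dilution) for 16 h at 37C, 5% CO2. After the CCF4 read, CellTiter-Glo was added; ATP luminescence was read after 30 min at room temperature.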

[8] = ATG_XTT_Cytotoxicity: Cytotoxicity Assessment in the Attagene TRANS-FACTORIAL HepG2 Assay (AID 2283584; active means hit-call score of the fitted dose curve at least 0.9, where 1 is the maximum;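 on AC50: cells exposed to compound for 24 h before reading; active means loss of viability signal versus DMSO baseline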)
Summary of the method: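 XTT readout of cell number in transfected HepG2 cells, 24 h post-dosing; DMSO serves as negative control and baseline, with activity taken as loss of viability signal.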

[9] = read-out: Thyroid Hormone Responsive (THRSP), THRSP (gene 7069); assay: LTEA_HepaRG_THRSP: Life Technologies and Expression Analysis (LTEA) Assay for Thyroid Hormone Responsive (THRSP) using HepaRG (AID 2283536); details: mRNA level, 48 h; actives raise or lower the signal
Summary of the method: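 Differentiated human HepaRG cells were exposed in duplicate for 48 h in serum-free induction medium to eight concentrations (top 100 uM, half-log steps, 0.5% DMSO). Expression was quantified by TaqMan qRT-PCR, normalized to ACTB, GAPDH and POLR2A, with bidirectional fitting against DMSO.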

Measured: AC50

Cellular tumor antigen p53 (Homo sapiens), sequence (P04637 whole entry, looked up): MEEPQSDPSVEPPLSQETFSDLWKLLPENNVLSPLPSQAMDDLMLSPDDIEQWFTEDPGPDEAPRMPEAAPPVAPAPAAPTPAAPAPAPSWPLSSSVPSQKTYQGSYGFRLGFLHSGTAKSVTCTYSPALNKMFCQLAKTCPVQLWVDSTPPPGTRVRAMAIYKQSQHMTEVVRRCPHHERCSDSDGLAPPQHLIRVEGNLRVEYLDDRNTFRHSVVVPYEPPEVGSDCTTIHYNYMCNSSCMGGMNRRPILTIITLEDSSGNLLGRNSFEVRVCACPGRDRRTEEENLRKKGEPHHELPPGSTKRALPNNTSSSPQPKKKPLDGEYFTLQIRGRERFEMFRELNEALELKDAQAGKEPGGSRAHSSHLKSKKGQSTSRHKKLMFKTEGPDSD

CC(C)(C)OOC(C)(C)C
not listed: [8] | [9]
inactive: all other assays above

Cc1cccc(N)c1
not listed: [8] | [9]
inactive: all other assays above

CCN(CC)c1ccccc1
not listed: [8] | [9]
inactive: all other assays above

c1ccc(OP(Oc2ccccc2)Oc2ccccc2)cc1
not listed: [7] | [8] | [9]
inactive: all other assays above

COCCOCCO
inactive: TIMP1, TIMP1 (gene 7076) | [1] | [4] | [5] | [6]
active: [3] 1.57 µM

CCOP(=S)(Oc1ccc([N+](=O)[O-])cc1)c1ccccc1 (configuration not stated)
active: [3] 12.7 µM
inactive: TIMP1, TIMP1 (gene 7076) | [1] | [4] | [5] | [6]

Cc1ccc(O)cc1C
inactive: TIMP1, TIMP1 (gene 7076) | [1] | [2] | [3] | [4] | [5]

CCOS(=O)(=O)OCC
not listed: [8] | [9]
inactive: all other assays above

CCC(C)(C)c1ccc(O)cc1
not listed: [9]
inactive: all other assays above

O=P1(N(CCCl)CCCl)NCCCO1 (configuration not stated)
not listed: [8] | [9]
inactive: all other assays above

Nc1ccc(Cl)cc1
active: [3] 36.5 µM
not listed: [9]
inactive: all other assays above

ClC(Cl)(Cl)c1ccccc1
not listed: [7] | [8] | [9]
inactive: all other assays above

Nc1ccc2ccccc2c1
active: [3] 18.8 µM
not listed: [9]
inactive: all other assays above

O=C(O)C1C(C(=O)O)C2(Cl)C(Cl)=C(Cl)C1(Cl)C2(Cl)Cl (configuration not stated)
not listed: [9]
inactive: all other assays above

Cc1ccc(N)cc1N
active: [3] 15 µM
not listed: [7] | [8] | [9]
inactive: all other assays above

[N-]=[N+]=[N-]
active: [1] 72.6 µM | [2] 81.9 µM | [3] 80.7 µM
not listed: [8] | [9]
inactive: all other assays above

O=C(O)C(Cl)Cl
active: [4] 0.312 µM
inactive: TIMP1, TIMP1 (gene 7076) | [1] | [3] | [5] | [6]

CC(Cl)(Cl)C(=O)O
inactive: TIMP1, TIMP1 (gene 7076) | [1] | [3] | [4] | [5] | [6]

CCCCCCCc1ccc(O)cc1
inactive: TIMP1, TIMP1 (gene 7076) | [1] | [3] | [4] | [5] | [6]

ClC(Cl)c1ccccc1
inactive: TIMP1, TIMP1 (gene 7076) | [1] | [3] | [4] | [5] | [6]

OCC1CO1 (configuration not stated)
not listed: [7] | [8]
inactive: all other assays above

CCCCN(CCCC)SN(C)C(=O)Oc1cccc2c1OC(C)(C)C2
active: [3] 10 µM
inactive: TIMP1, TIMP1 (gene 7076) | [1] | [4] | [5] | [6]

c1ccc2c(c1)Nc1ccccc1S2
active: [3] 50 µM
not listed: [9]
inactive: all other assays above

CCNc1nc(Cl)nc(NC(C)(C)C)n1
active: [3] 6.03 µM
inactive: TIMP1, TIMP1 (gene 7076) | [1] | [4] | [5] | [6]

CCC1(c2ccccc2)C(=O)N=C(O)NC1=O (configuration not stated)
active: [3] 50 µM
not listed: [8]
inactive: all other assays above

CCOP(=S)(OCC)SCSCC
not listed: [2] | [7] | [9]
inactive: all other assays above

CC(Cc1ccc(OCC(=O)O)cc1)NCC(O)c1csc(C(F)(F)F)n1 (configuration not stated)
not listed: [7] | [8] | [9]
inactive: all other assays above

CCOc1ccc(C(C)(C)COCc2cccc(Oc3ccccc3)c2)cc1
active: [3] 10.2 µM
not listed: [4] | [8] | [9]
inactive: all other assays above

CC(C)(C)c1ccc(O)cc1
inactive: TIMP1, TIMP1 (gene 7076) | [1] | [2] | [3] | [4] | [5]

O=[N+]([O-])c1ccccc1
not listed: [8] | [9]
inactive: all other assays above

O=P(Oc1ccccc1)(Oc1ccccc1)Oc1ccccc1
active: TIMP1, TIMP1 (gene 7076) 73.1 µM | [2] 50 µM | [3] 3.1 µM | [6] 72.7 µM
not listed: [9]
inactive: all other assays above

CCCCN(CCCC)N=O
not listed: [9]
inactive: all other assays above

c1cc2c3c(cccc3c1)CC2
not listed: [8] | [9]
inactive: all other assays above

CCOC(=O)c1ccccc1C(=O)OCC
not listed: [8]
inactive: all other assays above

Nc1cc2c3c(c1)C(c1ccccc1)=N[C@@H](NC(=O)c1cccnc1)C(=O)N3CC2
inactive: TIMP1, TIMP1 (gene 7076) | [1] | [3] | [4] | [5] | [6]

ClC1=C(Cl)C2(Cl)C3C(Cl)C(Cl)CC3C1(Cl)C2(Cl)Cl (configuration not stated)
active: [3] 2.81 µM | [8] 157 µM | [7] 50.8 µM and 46 µM
not listed: [9]
inactive: all other assays above

O=[N+]([O-])c1ccc(Cl)c(Cl)c1
active: [3] 13.5 µM
not listed: [2] | [7] | [9]
inactive: all other assays above

c1nc[nH]n1
not listed: [8] | [9]
inactive: all other assays above

CCCN(CCC)c1c([N+](=O)[O-])cc(C(C)C)cc1[N+](=O)[O-]
active: TIMP1, TIMP1 (gene 7076) 0.11 µM | [1] 0.0432 µM | [2] 0.322 µM | [3] 1.85 µM | [4] 1.17 µM
inactive: [5] | [6] | [7]

CC(C)CBr
inactive: [8]

O=S(=O)(c1ccc(O)cc1)c1ccc(O)cc1
inactive: [8] | [7]

CCCCOCCOP(=O)(OCCOCCCC)OCCOCCCC
inactive: [7]

CCCCc1ccc(O)cc1
inactive: [8]

Oc1ccc(I)cc1
inactive: [8]

Cc1ccc([N+](=O)[O-])cc1C
not listed: [2] | [7] | [9]
inactive: all other assays above

Cn1[nH]nnc1=S
inactive: [8]

CC1=C(C(=O)Nc2ccccc2)S(=O)(=O)CCO1
inactive: [7]

CN(C)C(=O)Cl
not listed: [2] | [7] | [9]
inactive: all other assays above

O=P(OCC(Br)CBr)(OCC(Br)CBr)OCC(Br)CBr (configuration not stated)
inactive: [8] | [7]

CO/N=C(/C(=O)OC)c1ccccc1COc1ccccc1C
inactive: [7]

O=NN1CCCC1
inactive: [7]

NNC(N)=S
inactive: [7]

CC(Cl)CN(C)C (configuration not stated)
inactive: [8]

CCCCc1ccccc1
not listed: [2] | [7] | [9]
inactive: all other assays above

C=C(C)C(=O)OCC1CO1 (configuration not stated)
inactive: [8] | [7]

Cc1c([N+](=O)[O-])cc2c(c1[N+](=O)[O-])C(C)(C)CC2(C)C
inactive: [8]

Nc1ccc(Sc2ccc(N)cc2)cc1
inactive: [8]

O=C(CBr)OCc1ccccc1
inactive: [7]

CCOP(=S)(NC(C)C)Oc1ccccc1C(=O)OC(C)C (configuration not stated)
inactive: [8] | [7]

c1ccc2c(c1)sc1ccccc12
inactive: [8] | [7]

O=C(O)CF
inactive: [8]

CCCCN(CC)C(=O)SCCC
inactive: [7]

CSC(C)(C)C=NO
not listed: [2] | [7] | [9]
inactive: all other assays above

COC(N)=O
inactive: [8] | [7]

Cc1ccc2c(c1N)C(=O)c1ccccc1C2=O
inactive: [7]

C/C(=N\NC(=O)Nc1cc(F)cc(F)c1)c1ncccc1C(=O)O
inactive: [7]

C=CC(=O)OCC(CC)(COC(=O)C=C)COC(=O)C=C
active: [7] 46.1 µM and 95.1 µM
inactive: [8]

FC(F)(F)c1ccc(Cl)cc1
inactive: [8]

O=c1ssc(Cl)c1Cl
inactive: [7]

O=S1(=O)OCC2C(CO1)C1(Cl)C(Cl)=C(Cl)C2(Cl)C1(Cl)Cl (configuration not stated)
inactive: [7]

N#C/C=C/c1ccccc1
inactive: [8]

CCOP(=S)(OCC)SCn1nnc2ccccc2c1=O
inactive: [7]

CCCCC(CC)COP(=O)(Oc1ccccc1)Oc1ccccc1 (configuration not stated)
inactive: [8]

CC(C)Nc1ccc(Nc2ccccc2)cc1
active: [7] 46.1 µM and 45.9 µM and 23 µM

Clc1ccc(Oc2ccccc2)cc1
inactive: [8]

COP(=O)(O)OC
inactive: [8] | [7]

CCOP(=S)(S)OCC
inactive: [8] | [7]

COP(=O)(CCC(=O)NCO)OC
inactive: [8]

CC1(C)CN=C(NN=C(/C=C/c2ccc(C(F)(F)F)cc2)/C=C/c2ccc(C(F)(F)F)cc2)NC1
inactive: [8]
active: [7] 14.7 µM
